Rows were chosen to be rich in hits. Some 8.8% of all compounds tested hit in one or more screens of this group.
KB-V1 cytotox: qHTS assay for MDR1-selective chemotherapeutics: Primary screen using the drug-selected MDR subline cells KB-V1. AID 1347076, 2019. 3.4% of 400,000 active. Potency, µM (titrated, usually from 46.1 µM), most hits filed as cytotoxic. KB-V1 MDR cells viability, CellTiter-Glo, 72 h; note: potency is the fitted concentration of half-maximal effect; nearly all actives have a fitted effect of over 60% in size
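Cells of the MDR subline KB-V1 are plated, dosed with compound at multiple concentrations, and incubated 72 h at 37 degrees C; CellTiter-Glo is then added and luminescence read after 10 min.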
IL1B secr inh: qHTS for Inhibitors of Inflammasome Signaling: IL-1-beta AlphaLISA Primary Screen | THP-1 LPS/ATP IL-1B secretion, AlphaLISA, 16 h; hits give low values | activity change, % at 57.5 µM | 4.7% of 360,000 active; in the data active = activity change below about -50%; inconclusive = mostly about -30% to -49%
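Secreted IL-1B measured by AlphaLISA bead assay after 16 h compound exposure of THP-1 cells; compounds (final up to 57.5 uM) added 1 h before LPS (250 ng/mL) and ATP (1.25 mM) stimulation; lower signal means less secretion.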
HT1080 IDH1KD tx: qHTS for induction of synthetic lethality in tumor cells producing 2HG: qHTS for the HT-1080-IDH1KD cell line; HT-1080 IDH1 knockdown viability, ATP luminescence, 48 h; Potency, µM (titrated, usually from 46.1 µM), for inactives: at the top dose activity, negative = toxicity, usual class: cytotoxic; 2% of 360,000 active; AID 686971, 2013;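 note: potency is the fitted concentration of half-maximal effect; 0% = DMSO wells and -100% = cell-free medium wells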
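Knockdown cells (IDH1KD HT-1080) received compounds 2 h after plating at 750 cells/well and were kept 48 h at 37 °C in 5% FBS RPMI. A CellTiter-Glo luminescence read gave % activity for curve fitting.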
HT1080NT lethal: qHTS for induction of synthetic lethality in tumor cells producing 2HG: qHTS for the HT-1080-NT fibrosarcoma cell line | HT-1080-NT fibrosarcoma viability, CellTiter-Glo ATP luminescence, 48 h | Potency, µM (titrated, usually from 46.1 µM), inactives show at the highest dose activity, negative = less viability, hits mostly cytotoxic | 1.6% of 360,000 active | AID 686970, 2013;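 note: NT is the 2HG producing partner of a matched IDH1 knockdown line; potency is the fitted concentration of half-maximal effect; 0% = DMSO-treated cells and -100% = media-only wells without cells; nearly all actives have a fitted effect of over 55% in size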
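Compounds were tested in concentration-response format on HT-1080-NT cells for 48 hours at 37 degrees C. Cell viability came from CellTiter-Glo luminescence; curves were classified by r2, response magnitude and activity.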
KB-3-1 tox: qHTS assay for MDR1-selective chemotherapeutics: Primary screen using the parental adenocarcinoma cell KB-3-1 | KB-3-1 viability, CellTiter-Glo ATP luminescence, 72 h | Potency, µM (series often up to 46.1 µM), usual class: cytotoxic | 1.4% of 400,000 active | AID 1347075, 2019; note: potency is the fitted concentration of half-maximal effect; nearly all actives have a fitted effect of over 60% in size
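72 h, 37 °C compound treatment of KB-3-1 parental cells; CellTiter-Glo added, 10 min, luminescence read. Data corrected against DMSO-only plates and normalized before curve fitting.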
Active calls of the source: *; i = inactive; ? = inconclusive; · = not tested or not shown. Unless noted, calls come from the whole dose curve; as a rule, active = well fitted curve in the direction sought with a large enough effect; inconclusive = small, poorly fitted or top-dose-only effect, or another doubt; inactive = no such curve, though single readings can be large; an effect the other way counts as inactive or inconclusive. Unless noted, % is set by controls: 0 for no effect and ±100 for the full control effect.

SMILES	KB-V1 cytotox	IL1B secr inh	HT1080 IDH1KD tx	HT1080NT lethal	KB-3-1 tox
CC(=O)c1sc(NC(=O)C2CC(=O)N(Cc3ccco3)C2)nc1-c1ccccc1 (stereo not drawn)	i	-95*	-4%	-5%	i
COc1ccccc1NC(=O)C1=C(C)Nc2nnnn2C1c1ccccc1OC (stereo not drawn)	i	20	-2%	2%	i
COc1cc(OC)nc(Nc2nc(CN)cs2)n1	i	-3	5%	?	i
CCc1ccccc1NC(=O)Nc1c[nH]c(=O)[nH]c1=O	i	·	·	·	i
Cc1ccccc1NC(=O)/C=C/c1ccc([N+](=O)[O-])s1	?	-102*	3.7µM*	4.1µM*	?
Cn1c(=O)n(Cc2ccc(Cl)cc2)c(=O)c2c1nc1n2CCN1Cc1ccco1	12µM*	-1	1%	-10%	?
Cc1ccc(-c2nnc(N3CCN(S(C)(=O)=O)CC3)c3ccccc23)cc1	i	-59*	3%	-2%	i
CCC(C)Nc1nc(-c2c[nH]c3ccccc23)cs1 (stereo not drawn)	i	-82*	?	?	i
CCC(NS(=O)(=O)c1ccc(C)cc1)C(=O)N1CCOCCOCCOCCOCC1 (stereo not drawn)	i	9	7%	9%	i
CCCc1cc(N2CCCC(C(=O)Nc3ccc(OC)cc3OC)C2)n2ncnc2n1 (stereo not drawn)	3.7µM*	10	-4%	3%	?
Cc1ccn2cc(-c3ccc(NC(=O)c4ccco4)cc3)nc2c1	i	-92*	-3%	4%	i
Cc1ccccc1N=Cc1cccc(O)c1O	?	64	15µM*	-13%	i
CN(C)c1ccc2nc3ccc(=O)cc-3sc2c1	16µM*	-16	?	?	?
O=C(/C=C/c1ccccc1)N1CCOCC1	?	-1	5%	2%	i
COc1cccc(CNC(=O)CCc2c(C)nc3c(c2C)c(=O)n(C)c(=O)n3C)c1	i	·	·	·	i
CC(C)(C)C(=O)COC(=O)c1cc(-c2cccnc2)nc2ccccc12	i	2	0%	0%	i
CCOc1ccc(N=Nc2c(C)noc2C)cc1	i	19	14%	?	i
Cc1ccc(S(=O)(=O)NCC(=O)OC(C)C(=O)NC(=O)NC2CCCCC2)cc1C (stereo not drawn)	?	7	-1%	1%	i
O=c1c2ccccc2nc(COc2ccccc2)n1/N=C/c1cc([N+](=O)[O-])ccc1O	7.3µM*	46	-28%	-25%	?
CC(C)c1nnc(NC(=O)CCS(=O)(=O)c2nc(-c3cccs3)cc(C(F)(F)F)n2)s1	i	-110*	?	?	i
C#CCOCCOCCOCCNc1nc(N2CCN(C(=O)CCCCCCCCCCNC(=O)[C@@H](CCSC)n3cc(CCO)nn3)CC2)nc(N2CCN(C(=O)CCCCCCCCCCNC(=O)[C@H]([C@@H](C)CC)n3cc(CCCCCN)nn3)CC2)n1	?	-72*	?	?	?
COc1ccc(N2CCN(CCCNC(=O)C(=O)c3c[nH]c4ccccc34)CC2)cc1	?	-20	-14%	-6%	i
CCN1C(=O)[C@H]2[C@@H](c3ccc(-c4ccc(Cl)c(Cl)c4)c(OC)c3)N3CCCC[C@@]3(C(=O)OC)[C@H]2C1=O	?	-30	-20%	-2%	21µM*
O=c1ccc2c([nH]1)CCCCCCCCCC2	7.3µM*	49	-6%	-5%	?
O=C(Nc1cccc(Br)c1)c1ccc(CN2CCc3ccccc3C2)cc1	?	0	?	16µM*	?
SMILES	KB-V1 cytotox	IL1B secr inh	HT1080 IDH1KD tx	HT1080NT lethal	KB-3-1 tox
CCOc1ccc(S(=O)(=O)Nc2ccc(Cl)cn2)c(C)c1C	23µM*	34	-8%	-14%	?
CC(=O)c1ccc(-c2cccc(-c3nc4ccccn4c3NC3CCCCC3)c2)cc1	?	-66*	?	?	?
CC(C)[C@H](CO)Nc1nc(NCc2ccc(S(N)(=O)=O)cc2)c2ncn(C(C)C)c2n1	i	-103*	?	?	?
COc1ccc(NC(=S)N2CCCN(Cc3cc(C)ccc3C)C2)cc1	i	?	-1%	-3%	i
CN(Cc1nc(-c2ccncc2)no1)S(=O)(=O)c1ccccc1	i	-5	-3%	1%	i
Cc1cccc2c(N)c3c(nc12)N(C)CC3	i	0	4%	0%	i
Cc1cccc(COC[C@H](Cc2ccccc2)N2CCN(C(=O)c3ccc(Cl)c(Cl)c3)CCC2=O)c1	i	-65*	16µM*	?	?
COc1ccccc1/C=C/C=N/NC(=O)CCn1cnc2ccccc21	i	-7	15µM*	10µM*	i
NC(=S)N/N=C/c1c(O)ccc2ccccc12	?	25	-1%	-20%	1.6µM*
Cc1c(C(=O)N2CCN(c3cccc(Cl)c3)CC2)cccc1[N+](=O)[O-]	i	-1	-14%	-10%	i
Cn1c(=O)c2c(nc(NCCCO)n2CCc2ccccc2)n(C)c1=O	i	25	-1%	10%	i
COc1ccc2c(c1)CC=C1C2CCC2(C)C(=O)C(=NO)CC12 (stereo not drawn)	i	-88*	-1%	-11%	?
CNC(=O)OCc1nc(SC2CCCCO2)n(C)c1COC(=O)NC (stereo not drawn)	i	-1	0%	8%	i
COc1ccc2c(c1)C(=O)N1[C@H]3c4cc(C)ccc4OC[C@@H]3[C@H](c3ccccc3)[C@]1(C)C(=O)N2	?	-66*	?	?	?
COc1ccc(C2=NOC(C(=O)Nc3cc(Br)ccc3O)C2)cc1OC (stereo not drawn)	?	-1	?	-28%	i
COc1ccccc1N1CCN(CCNC(=O)Nc2cccc(C)c2C)CC1	i	-86*	?	-14%	i
CCc1ccc(NC(=O)Cn2nnc(-c3ccccc3N)n2)cc1	i	·	·	·	i
COc1ccc(NC(C)=O)c([N+](=O)[O-])c1[N+](=O)[O-]	i	-69*	-9%	-8%	i
CCCNS(=O)(=O)c1cc2c3c(c1)CCN3C(=O)CC2	i	-25	0%	-5%	i
Cc1ccsc1/C=N/n1c(-c2ccccn2)n[nH]c1=S	i	13	7%	8%	i
